aSyn UTR act: Activators via SNCA 5'UTR binding, MLPCN | alpha-synuclein 5'UTR reporter, activators screen | activity score, % (tested at 7.5 µM), hits read low | actives 7.1% (n = 300,000) | AID 1814; in the data active means activity score below about -60%
Numbers stand for hits; 0 = inactive. These entries were drawn from the full list.

SMILES | aSyn UTR act
Cn1c(CN2CCCCC2)nc2cc(NC(=O)c3cccc(Br)c3)ccc21 | -99
Clc1ccc(/C=C/c2ncc[nH]2)c(Cl)c1 | -169
N/C(=N/OC(=O)c1ccccc1Cl)c1ncc([N+](=O)[O-])s1 | -80.4
O=C(Nc1ccc2c(c1)ncn2-c1ccccc1)c1ccco1 | -131.2
Cc1c(/C(O)=C2/C(=O)C(=O)N(CCN3CCOCC3)C2c2cccs2)cnn1-c1ccccc1 (stereo not given) | -155
CCOC(=O)c1ccc(Nc2ncnc3ccccc23)cc1 | -93.1
CC(C)(C)c1cc(C(=O)NCCN2CCCC2)cc(C(C)(C)C)c1 | -82
COc1cccc(NC(=O)CC(=O)c2ccccc2)c1 | -111.5
COc1ccc(NC(=O)c2cc3ccccc3o2)cc1 | -152.1
Cn1ccnc1SCC(=O)N1CCc2ccccc21 | -69
Cc1ccc(C)c(NC(=O)COC(=O)c2cccc3c2C(=O)c2ccccc2C3=O)c1 | 0
Cc1ccc(Nc2nc(CSc3nnc(-c4ccc(F)cc4)n3C)cs2)cc1 | -144.0
Cc1cccc(NC(=O)c2cc(-c3ccc(C)c(C)c3O)n[nH]2)c1 | -211
Fc1ccc(CCNC(=S)Nc2ccc(F)cc2)cc1 | -75.7
O=C(Nc1ccc([N+](=O)[O-])cc1)N1CCc2ccccc2C1 | -106
Cc1cc(C)n(-c2nc(-c3ccc(Cl)cc3)cs2)n1 | -93
CCOc1ccccc1C1N=C(c2ccc(OC)cc2)CC(c2ccccc2O)N1 (stereo not given) | -233.8
COc1ccc(C2Nc3ccccc3C(=O)N2c2ccc(C)cc2)cc1Cn1cc([N+](=O)[O-])cn1 (stereo not given) | -87
O=C(COC(=O)c1cccc(O)c1)c1ccccc1 | -69.5
COc1cccc(N=NC2C(=O)N(C(N)=S)N=C2C)c1 (stereo not given) | -94.6
Cc1ccc2nc(-c3ccc(NC(=O)C(C)N4C(=O)c5ccccc5C4=O)cc3)sc2c1 (stereo not given) | -102
Cc1cccc(N2Cc3ccc(Br)cc3C2)c1 | -125
Cc1ccc(-c2cc(C(=O)Nc3cc(C)ccc3C)[nH]n2)c(O)c1 | -86
O=C(/C=C/c1cccc(Oc2ccccc2)c1)N1CCOCC1 | -95
CC(C)c1nc(C#N)c(NN)o1 | -127
SMILES | aSyn UTR act
CS(=O)c1ccccc1-c1nc(-c2cccc(Cl)c2)no1 (stereo not given) | -143.8
CCCOc1ccccc1/C=C(\C#N)C(=O)Nc1cccnc1 | -85
CC1CCCCC1NC(=O)c1cc2c(=O)n3ccccc3nc2n1C (stereo not given) | -66.0
CCN(CC)CCN1C(=O)C(=O)/C(=C(/O)c2cnn(-c3ccccc3)c2C)C1c1ccc(C)o1 (stereo not given) | -77
CC(=O)c1ccc(OCc2cc(=O)n3ccsc3n2)cc1 | -95.3
C/C(=N\Nc1ncc(Cl)cc1Cl)c1ccc(OC(F)F)cc1 | -62.0
CN1CCN(c2ccccc2NC(=O)c2cc3c(s2)-c2ccccc2OC3)CC1 | -71
COc1cc2c(cc1NC(=O)COC(=O)[C@@H](NS(=O)(=O)c1cccc(Cl)c1)C(C)C)oc1ccccc12 | -103
Cc1cc(C(=O)CNCc2ccco2)c(C)n1-c1ccc(F)cc1 | -105.9
CCCCc1ccc(NC(=O)CC(C)C)cc1 | -69.7
Cc1ccccc1CN1CCN(c2nc3ccccc3s2)CC1 | -146
COc1ccccc1NC(=S)N(Cc1ccco1)Cc1cc2cc(C)c(C)cc2[nH]c1=O | 0
O=C(NC(=S)Nc1cc(Cl)ccc1O)c1cccc(Br)c1 | -80.9
Cc1cc(NC(=O)Nc2ccc(C)c(C)c2)no1 | -123
O=c1c2ccccc2ncn1-c1ccc2c(c1)OCCO2 | -111
CC(=O)Nc1ccc2nc(C)n(Cc3ccc(Cl)cc3)c(=O)c2c1 | -77.8
O=C(NN/C(=N/S(=O)(=O)c1ccc(Cl)cc1)c1ccccc1)c1cccc(Cl)c1 | -124
COc1cc2[nH]c3c(=O)n4c(nc3c2cc1OC)SCCC4 | -97
CC(=O)c1ccc(NC(=O)c2noc3c2CCC3)cc1 | 0
CSc1ccccc1C(=O)Nc1nc2ccccc2c(=O)[nH]1 | -122.3
CCCOc1ccc(-c2nnc(-c3ccncc3)o2)cc1 | -80.4
Cc1cc(C)n2nc(-c3ccc(F)cc3)nc2n1 | -109.4
Cc1ccc(-c2cc(NC(=O)c3ccccc3)on2)cc1 | -190.4
Clc1ccc(-c2nc(NCCN3CCOCC3)c3ccccc3n2)cc1 | -89.5
O=C(CCN1C(=O)/C(=C\C=C\c2ccccc2)SC1=S)Nc1ccc(C(=O)O)cc1 | -68.5
SMILES | aSyn UTR act
COc1cnc(-c2ccccn2)nc1N(C)c1ccccc1 | 0
O=C(Nc1ccc(CN2CCOCC2)cc1)c1ccc(-c2cccc(Cl)c2)o1 | -83
CC(CC(=O)NCc1ccccc1)C1CCCO1 (stereo not given) | -62.0
CC1(C)CC(/C=C/c2ccccc2)=Nc2ccccc2N1 | -155
O=[N+]([O-])c1ccc(N/N=C/c2ccccc2)c(F)c1 | -151
O=C(CCN1C(=O)S/C(=C\C=C\c2ccccc2)C1=O)Nc1ccc(O)cc1 | -203.7
Cc1ccc2c(c1)C(=O)CC(c1ccc3c(c1)OCCO3)O2 (stereo not given) | -96
COc1ccc(/C=N/Nc2ccccn2)c(OC)c1OC | -92.1
Cc1csc(NC(=O)/C=C/c2ccco2)n1 | -168
Cc1ccc(C2(C)NC(=O)N(CC(=O)Nc3ccc(-c4nc5ccc(C)cc5s4)cc3)C2=O)cc1 (stereo not given) | -160
COc1ccc(NC(=S)Nc2cc(C)ccn2)c(OC)c1 | -243
Nc1ccn([C@@H]2O[C@H](CO)[C@@H](O)[C@@H]2O)c(=O)n1 | 0
Cc1ccc(-n2c(C)cc(C(=O)CSc3nncs3)c2C)cc1 | -172
O=C(NCc1ccco1)c1sc2ccccc2c1Cl | -114.2
CCN1C(=O)/C(=C\C=C2/C=CC=CN2CC)SC1=S | -125
O=C(CCCc1cccs1)Nc1ccc2c(c1)OCO2 | -182
Cc1ccc(NC(=O)NCCCc2ccccc2)cc1 | -90.0
Cc1ccc(/C(N)=N/OC(=O)CSc2ccccc2)cc1 | -185.3
COc1ccccc1NC1=C(Cl)C(=O)N(c2ccccc2)C1=O | -70.3
OC1CCCN(CC(O)COc2ccc(-c3ccccc3)cc2)C1 (stereo not given) | -74
Cc1nc(NC(=O)c2ccc(F)cc2)sc1C(=O)Nc1ccc2c(c1)CCC2 | -99
CCOc1ccc(NC(=S)c2ccncc2)cc1 | -110
O=C(Nc1ccccn1)c1ccc2ccccc2c1O | -144
O=C(/C=C/c1ccc([N+](=O)[O-])cc1)Nc1cccnc1 | -150
Cn1c(-c2ccc3c(c2)OCO3)cnc1NCc1ccccc1 | -104
SMILES | aSyn UTR act
N#CCC(=O)N/N=C\c1ccccc1OC/C=C/c1ccccc1 | -165.6
CCOC(=O)c1ccc(NC(=O)c2ccc3c(c2)OCO3)cc1 | -118
CC(NC(=O)COC(=O)c1ccc2c(c1)S(=O)(=O)N=C1CCCCCN12)C12CC3CC(CC(C3)C1)C2 (stereo not given) | 0
O=C(CSc1nnc(-c2ccc(F)cc2)o1)N1CCCCC1 | -88
COc1ccc(CSc2nnc(-c3ccncc3)n2C)cc1F | -94
O=C(OCc1ccccn1)c1ccc(COc2ccc3ccccc3c2)o1 | -104
CCCCc1c(C)[nH]c2nc3ccccc3n2c1=O | -97.4
COc1ccc(N2Cc3ccc(OC)c(OC)c3C2=O)cc1 | -224
CCOc1ccc(N2C(=O)C(Cl)=C(Nc3ccccc3O)C2=O)cc1 | -183.7
COc1ccc(OCCOC(=O)c2cccs2)cc1 | -65.9
Cc1cccc(NC(=O)Cc2noc3ccccc23)c1 | -82
Cc1nc(NC(=O)c2cnccn2)ccc1Br | -101.2
S=c1[nH]nc(-c2ccn[nH]2)n1-c1ccccc1Cl | -86
Cc1ccc(NC(=O)c2ccc(CSc3nnc(C)s3)cc2)c(C)c1 | -68
COc1cc(NC(=O)c2csc3c2CCCC3)ncn1 | -153
CC(=O)c1ccc(NCC2COc3ccccc3O2)c([N+](=O)[O-])c1 (stereo not given) | -179

Assay outcomes from PubChem.
